Our source for the growth values is PubChem BioAssay (NCI).

This is part of a sample that, as a whole, favours compounds with a hit. Of some 83,000 tested, about 20% had one in any assay.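 In brief: 96-well plates, 48 h treatment, single concentration, percent growth endpoint.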 Unmarked numbers belong to inactive results. Active and inactive are the calls of the source. Rule for the calls: active = growth percent below 10; inactive = the rest.

Test systems include NCI-H23 lung; NCI-H322M lung; HOP-62 NSCLC; NCI-H460 lung; NCI-H522 lung; A549/ATCC NSCLC; 786-0 renal; COLO 205 colon; HOP-92 NSCLC; NCI-H226 lung.
Holding throughout (assay): NCI-60 one-dose screen, 48 h (100 = growth as untreated, 0 = no growth, -100 = all killed)
Conditions in all cases: 10 µM unless noted

As for `CC(C)c1c(C(=O)c2ccccc2)c(-c2ccccc2)c(-c2ccc(F)cc2)n1CC[C@@H](O)C[C@@H](O)CC(=O)O`, the growth in the experiment with NCI-H23 lung is 56.8%; in the experiment with NCI-H322M lung it was 58.6%; in the experiment with HOP-62 NSCLC, 90.1%; in the experiment on NCI-H460 lung, 87.5%; in the experiment on NCI-H522 lung it was 25.9%; with A549/ATCC NSCLC, 100%. Further, the growth in the experiment with 786-0 renal was 77.5%; with COLO 205 colon, 55.3%.
On to `COc1cccc(-c2nc3sccn3c2-c2ccnc(NCCCNS(=O)(=O)c3c(Cl)cccc3Cl)c2)c1`, for which the growth in the experiment with NCI-H23 lung was 60.3%; in the experiment on NCI-H322M lung, 90.5%; with HOP-62 NSCLC, 85.6%; in the experiment with NCI-H460 lung, 67.4%; in the experiment with HOP-92 NSCLC it was 49.6%; with NCI-H522 lung, 60.6%. The growth with 786-0 renal was 70.4%; in the experiment with COLO 205 colon, 55.9%.
As for `Clc1ccc2c(NCCCCNc3nc(N4CCOCC4)nc4ccccc34)ccnc2c1`, the growth is -43.4% (active) in the experiment with NCI-H226 lung; 26.4% in the experiment on NCI-H322M lung; -9.83% (active) in the experiment on HOP-62 NSCLC; 4.54% (active) in the experiment on NCI-H460 lung; 71.8% in the experiment with HOP-92 NSCLC; -25.6% (active) in the experiment with NCI-H522 lung. The growth in the experiment with A549/ATCC NSCLC is 14.6%; in the experiment on 786-0 renal, -54.1% (active); in the experiment on COLO 205 colon, -46.9% (active).
With `O=C(/C=C/c1ccc(C(F)(F)F)cc1)Nc1ccc(C=C2c3ccccc3C(=O)c3ccccc32)cc1`, the growth with NCI-H23 lung was 49.2%; in the experiment on NCI-H322M lung it was 97.3%; with HOP-62 NSCLC, 78.8%; with NCI-H460 lung it was 62.3%; in the experiment with HOP-92 NSCLC, 55.6%; in the experiment on NCI-H522 lung, 20.8%. Also, the growth in the experiment with 786-0 renal was 62.1%; with COLO 205 colon, 66.5%.
`CCNC(=O)Oc1ccc(/C(=C(\C)c2ccc(Cl)cc2)c2ccc(OCCN(CC)CC)cc2)cc1`: the growth with NCI-H23 lung was 65.6%; in the experiment on NCI-H322M lung, 68.7%; in the experiment on HOP-62 NSCLC, 54.6%; with NCI-H460 lung, 7.6% (active); in the experiment on HOP-92 NSCLC it was 57.9%; in the experiment on NCI-H522 lung, 55.4%. The growth in the experiment with A549/ATCC NSCLC is 45.8%; in the experiment on 786-0 renal, 24.7%; in the experiment with COLO 205 colon, -57.8% (active).
Take `Clc1ccc2c(NCCNc3nc(N4CCOCC4)nc4ccccc34)ccnc2c1`: the growth with NCI-H23 lung is 44%; in the experiment on NCI-H322M lung, 15.9%; with HOP-62 NSCLC, -37.1% (active); in the experiment on NCI-H460 lung, -29.3% (active); in the experiment on HOP-92 NSCLC, -41.6% (active); in the experiment with NCI-H522 lung it was -70.6% (active). The results for the growth in the experiment with A549/ATCC NSCLC, with 786-0 renal and in the experiment on COLO 205 colon were 5.31% (active), -39.9% (active) and -67.5% (active), respectively.
With `O=C1c2cc3c(cc2-c2c1c1ccc(F)cc1c(=O)n2C[C@H](O)[C@@H](O)[C@H](O)CO)OCO3`, the growth was -31.9% (active) in the experiment with NCI-H23 lung; 13% with NCI-H322M lung; -7.29% (active) with HOP-62 NSCLC; 3.2% (active) with NCI-H460 lung; 6.56% (active) in the experiment on HOP-92 NSCLC; -22.1% (active) in the experiment with NCI-H522 lung. The results for the growth in the experiment on 786-0 renal and with COLO 205 colon were 4.19% (active) and -31.1% (active), respectively.
Turning to `COCCNc1ccc2c3c(cccc13)C(=O)N(CCN(C)C)C2=O`, the growth with NCI-H23 lung is 25.6%; in the experiment with NCI-H322M lung, 23.1%; in the experiment on HOP-62 NSCLC it was 50.9%; with NCI-H460 lung, -21.9% (active); with HOP-92 NSCLC, 18.4%; in the experiment with NCI-H522 lung, -25.6% (active). The growth with A549/ATCC NSCLC was 5.73% (active); with 786-0 renal it was 32.1%; in the experiment on COLO 205 colon it was 6.86% (active).
For the compound `CC(=O)O[C@H]1C(=O)[C@@]2(C)[C@H]([C@H](OC(=O)c3ccccc3)[C@]3(O)C[C@H](OC(=O)[C@H](OC(=O)CCC(=O)OC4CCC(S/N=C(N)/N=C(\N)N(C)C)CC4)[C@@H](NC(=O)c4ccccc4)c4ccccc4)C(C)=C1C3(C)C)[C@]1(OC(C)=O)CO[C@@H]1C[C@@H]2O` (stereo not given in full), the growth in the experiment on NCI-H226 lung was 75.6%; with NCI-H322M lung, 17.8%; in the experiment with HOP-62 NSCLC, 29.7%; with NCI-H460 lung, 7.58% (active); with HOP-92 NSCLC, 54.9%; in the experiment on NCI-H522 lung, -25.7% (active). Also, the figures for the growth with A549/ATCC NSCLC, in the experiment on 786-0 renal and in the experiment on COLO 205 colon were 28.5%, 33.3% and -8.92% (active), respectively.
Turning to `CC/C=C\C[C@H]1C/C=C2/C(=O)C=C[C@H]2C/C=C\CCCC(=O)O1`, the growth with NCI-H226 lung is 40.5%; with NCI-H322M lung it was 37.7%; in the experiment with HOP-62 NSCLC, 22.5%; with NCI-H460 lung, 27.4%; in the experiment with HOP-92 NSCLC, 51.2%; in the experiment on NCI-H522 lung, -17.7% (active). The growth in the experiment with A549/ATCC NSCLC is 29.5%; in the experiment with 786-0 renal, 24.7%; with COLO 205 colon it was 6.26% (active).
`CC(C)(C)N1CCC1CN` (stereo not given): the growth with NCI-H226 lung is 111%; in the experiment on NCI-H322M lung, 118%; in the experiment with NCI-H460 lung, 109%; in the experiment on HOP-92 NSCLC, 108%; in the experiment with NCI-H522 lung, 135%; with A549/ATCC NSCLC it was 104%. The figures for the growth with 786-0 renal and with COLO 205 colon were 96.4% and 138%, respectively.
Turning to `CSc1nc(Nc2cccc(NC(=O)CCl)c2)c(C#N)c(-c2cccc([N+](=O)[O-])c2)n1`, the growth with NCI-H226 lung is 42.2%; in the experiment with NCI-H322M lung it was 97.4%; in the experiment on HOP-62 NSCLC, 86.5%; in the experiment with NCI-H460 lung, 86.8%; with HOP-92 NSCLC, 40.7%; in the experiment on NCI-H522 lung it was -55.9% (active). The growth is 95.9% in the experiment with A549/ATCC NSCLC, 73.2% with 786-0 renal and 35.9% in the experiment with COLO 205 colon.
For the compound `C=CCSSc1ncnc2c1ncn2C1OC(CO)C(O)C1O` (stereo not given), the growth with NCI-H226 lung is 65%; in the experiment with NCI-H322M lung it was 33.6%; with NCI-H460 lung, 43.3%; in the experiment on HOP-92 NSCLC, 28.2%; in the experiment on NCI-H522 lung, 11.3%; in the experiment on A549/ATCC NSCLC, 79.7%. For the same compound, the growth in the experiment with 786-0 renal was 14.6%; in the experiment on COLO 205 colon, 25.6%.
For `CCCCC[C@H]1C/C=C2/C(=O)C=C[C@@H]2C/C=C\CCCC(=O)O1`, the growth is -65.1% (active) with NCI-H226 lung; -52.7% (active) with NCI-H322M lung; -46.3% (active) in the experiment with HOP-62 NSCLC; -1.5% (active) in the experiment on NCI-H460 lung; -39.5% (active) in the experiment with HOP-92 NSCLC; -78.4% (active) in the experiment on NCI-H522 lung. Also, the growth is -23.6% (active) in the experiment on A549/ATCC NSCLC, -76.4% (active) in the experiment with 786-0 renal and -47.6% (active) with COLO 205 colon.
